Assay results taken from the supplement of paper PMC8728848.
About 410 targets per protein were measured; listed, in parts, are those with the strongest signals and a random draw of the rest.

Columns and labels:
Assay in all cases: glycan array binding signal (z-score within array); higher = stronger binding
Details in all cases: glycan notation: IUPAC condensed, linker removed
[1] = target: Fuc(a1-2)Gal(b1-3)GlcNAc(b1-3)[Gal(b1-4)[Fuc(a1-3)]GlcNAc(b1-6)]Gal(b1-4)Glc
Method in brief: (§1)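 Glycan array data came from 3228 arrays in the Consortium for Functional Glycomics database, and only arrays with an available protein sequence were kept. Glycan names were put into IUPAC-condensed notation, and columns mapping to the same glycan were averaged. The binding signal is a within-array Z-score, averaged across arrays of one protein sequence run at different concentrations or buffers and across linkers. A negative Z-score can be read as non-binding.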

[2] = target: Fuc(a1-2)Gal(b1-4)GlcNAc(b1-2)Man(a1-3)[Fuc(a1-2)Gal(b1-4)GlcNAc(b1-2)Man(a1-6)]Man(b1-4)GlcNAc(b1-4)GlcNAc
Method in brief: as §1

[3] = target: Fuc(a1-2)[GalNAc(a1-3)]Gal(b1-4)GlcNAc(b1-3)Gal(b1-4)GlcNAc(b1-3)Gal(b1-4)GlcNAc
Method in brief: as §1

[4] = target: Fuc(a1-2)[GalNAc(a1-4)]Gal(b1-4)GlcNAc
Method in brief: as §1

Gal(a1-2)Gal = target: Gal(a1-2)Gal
Method in brief: as §1

[5] = target: Gal(a1-3)[Gal(a1-4)]Gal(b1-4)GlcNAc
Method in brief: as §1

Gal(a1-4)Gal(b1-4)GlcNAc = target: Gal(a1-4)Gal(b1-4)GlcNAc
Method in brief: as §1

[6] = target: Gal(b1-4)GlcNAc(b1-6)Gal(b1-4)GlcNAc(b1-6)GalNAc
Method in brief: as §1

[7] = target: Gal(b1-4)GlcNAc(b1-6)GalNAc
Method in brief: as §1

Gal3S6S(b1-4)GlcNAc6S = target: Gal3S6S(b1-4)GlcNAc6S
Method in brief: as §1

GalNAc(b1-3)Gal = target: GalNAc(b1-3)Gal
Method in brief: as §1

[8] = target: GalNAc(b1-3)Gal(a1-4)Gal(b1-4)GlcNAc
Method in brief: as §1

[9] = target: GalNAc(b1-3)Gal(a1-4)Gal(b1-4)GlcNAc(b1-3)Gal(b1-4)Glc
Method in brief: as §1

[10] = target: GlcNAc(a1-4)Gal(b1-4)GlcNAc(b1-3)Gal(b1-4)Glc
Method in brief: as §1

GlcNAc(b1-6)GalNAc = target: GlcNAc(b1-6)GalNAc
Method in brief: as §1

Kdn(a2-3)Gal(b1-3)GlcNAc = target: Kdn(a2-3)Gal(b1-3)GlcNAc
Method in brief: as §1

Kdn(a2-3)Gal(b1-4)GlcNAc = target: Kdn(a2-3)Gal(b1-4)GlcNAc
Method in brief: as §1

Man(a1-3)[Man(a1-6)]Man = target: Man(a1-3)[Man(a1-6)]Man
Method in brief: as §1

[11] = target: Man(a1-3)[Man(a1-6)]Man(a1-6)[Man(a1-2)Man(a1-3)]Man(b1-4)GlcNAc(b1-4)GlcNAc
Method in brief: as §1

[12] = target: Neu5Ac(a2-3)Gal(b1-3)GalNAc
Method in brief: as §1

[13] = target: Neu5Ac(a2-3)Gal(b1-3)GalNAc(b1-3)Gal(b1-4)GlcNAc
Method in brief: as §1

[14] = target: Neu5Ac(a2-3)Gal(b1-3)[Neu5Ac(a2-3)Gal(b1-4)]GlcNAc
Method in brief: as §1

Neu5Ac(a2-3)GalNAc = target: Neu5Ac(a2-3)GalNAc
Method in brief: as §1

[15] = target: Neu5Ac(a2-6)GlcNAc(b1-4)GlcNAc
Method in brief: as §1

[16] = target: Neu5Ac(b2-6)Gal(b1-4)GlcNAc
Method in brief: as §1

Neu5Ac(b2-6)GalNAc = target: Neu5Ac(b2-6)GalNAc
Method in brief: as §1

[17] = target: Neu5Gc(a2-3)Gal(b1-4)[Fuc(a1-3)]GlcNAc
Method in brief: as §1

Neu5Gc(a2-6)GalNAc = target: Neu5Gc(a2-6)GalNAc
Method in brief: as §1

B1: HHL-1 (Homo sapiens), P07306 (protein)
chain: TKEYQDLQHLDNEESDHHQLRKGPPPPQPLLQRLCSGPRLLLLSLGLSLLLLVVVCVIGSQNSQLQEELRGLRETFSNFTASTEAQVKGLSTQGGNVGRKMKSLESQLEKQQKDLSEDHSSLLLHVKQFVSDLRSLSCQMAALQGNGSERTCCPVNWVEHERSCYWFSRSGKAWADADNYCRLEDAHLVVVTSWEEQKFVQHHIGPVNTWMGLHDQNGPWKWVDGTDYETGFKNWRPEQPDDWYGHGLGGGEDCAHFTDDGRWNDDVCQRPYRWVCETELDKASQEPPLL
glycan array binding signal (z-score) [1]: 0.628
glycan array binding signal (z-score) [2]: -0.533
glycan array binding signal (z-score) [3]: -0.3
glycan array binding signal (z-score) [4]: 7.69
glycan array binding signal (z-score) (Gal(a1-2)Gal): 0.419
glycan array binding signal (z-score) [5]: 0.667
glycan array binding signal (z-score) (Gal(a1-4)Gal(b1-4)GlcNAc): -0.54
glycan array binding signal (z-score) [6]: 0.262
glycan array binding signal (z-score) [7]: 4.51
glycan array binding signal (z-score) (Gal3S6S(b1-4)GlcNAc6S): 0.503
glycan array binding signal (z-score) (GalNAc(b1-3)Gal): 4.09
glycan array binding signal (z-score) [8]: 5.53
glycan array binding signal (z-score) [9]: 5.52
glycan array binding signal (z-score) [10]: -0.538
glycan array binding signal (z-score) (GlcNAc(b1-6)GalNAc): 7.59
glycan array binding signal (z-score) (Kdn(a2-3)Gal(b1-3)GlcNAc): -0.538
glycan array binding signal (z-score) (Kdn(a2-3)Gal(b1-4)GlcNAc): 0.051
glycan array binding signal (z-score) (Man(a1-3)[Man(a1-6)]Man): -0.472
glycan array binding signal (z-score) [11]: -0.485
glycan array binding signal (z-score) [12]: 0.366
glycan array binding signal (z-score) [13]: -0.541
glycan array binding signal (z-score) [14]: -0.548
glycan array binding signal (z-score) (Neu5Ac(a2-3)GalNAc): -0.482
glycan array binding signal (z-score) [15]: 0.387
glycan array binding signal (z-score) [16]: -0.409
glycan array binding signal (z-score) (Neu5Ac(b2-6)GalNAc): -0.515
glycan array binding signal (z-score) [17]: 0.159
glycan array binding signal (z-score) (Neu5Gc(a2-6)GalNAc): -0.536
